From PubChem BioAssay (Tox21)
Several values for one entry are separate records, joined by “and”; a condition that tells them apart may be missing. Identical values can stand only once. Inconclusive results are not listed. Entries that show only a call come without a potency. Some compounds were tested as several samples or in several runs, with calls that do not always agree. Activity calls are given as the source filed them. Calls come from the whole dose curve; as a rule, active = well fitted activation curve with a large enough effect in the repeat runs; inconclusive = weak or mixed curves; inactive = flat fitted curve, though single readings scatter.

assay: A CellTox Green Cytotoxicity Assay to monitor cytotoxicity in HepG2 cells - 8 hour (AID 1224890); conditions: CellTox Green fluorescence; series mostly up to 76.8 µM; note: nearly all actives have a fitted effect of over 45% in size
Text: National Center for Advancing Translational Sciences [NCATS]
NIH Chemical Genomics Center [NCGC]
U.S. Environmental Protection Agency [EPA]
National Institutes of Environmental Health Sciences [NIEHS]
National Toxicology Program [NTP]
Cell-based models are critical for drug discovery. Determining the natural cytotoxic effects resulting from test compounds is an essential research activity. A CellTox Green Cytotoxicity Assay to monitor cytotoxicity in real time of continues cell culture during 40 hours of the compound treatment was used to screen Tox21 10K library compounds in HepG2 cells. CellTox Green Cytotoxicity Assay is a nonlytic, homogeneous, biofluorescent method to measure cytotoxicity in cell culture after experimental manipulation. The assay system uses a proprietary asymmetric cyanine dye that is excluded from viable cells but preferentially stains the dead cell's DNA. […] Viable cells produce no appreciable increases in fluorescence. Therefore, the fluorescence signal produced by the binding interaction with dead cell DNA is proportional to cytotoxicity.
The mixture of HepG2 cell suspension and reagents were dispensed at 600cells/6 ul/well in 1536-well tissue culture treated black solid bottom plates using a Multidrop dispenser. After the assay plates were incubated at a 37 C/5% CO2 incubator for 5 hours, 23 nL of compounds dissolved in DMSO, positive and negative controls was transferred to the assay plate by a pintool work station. The plates were incubated at 37 C for 40 hours. The fluorescence intensity were measured at 0h, 8h, 16h, 24h, 32h and 40h time points using ViewLux plate reader during compound treatment.
Potency is the fitted concentration of half-maximal effect.

SMILES | Potency
CCCCCC[n+]1ccccc1 | inactive
CN(C)[C@@H]1C(=O)C(C(N)=O)=C(O)[C@@]2(O)C(=O)C3=C(O)c4c(O)cccc4[C@@](C)(O)[C@H]3[C@H](O)[C@@H]12 | inactive
O=C(O)C(Cl)(Cl)Cl | inactive
O=c1nc(O)n(Cl)c(=O)n1Cl | inactive
O=P1(N(CCCl)CCCl)NCCCO1 (stereo not given) | inactive
CCCCCCCCn1cc[n+](C)c1 | inactive
CCCCn1cc[n+](C)c1C | inactive
O=[N+]([O-])c1ccccc1O | inactive
COc1ccccc1N | inactive
CCC(=O)C(CC(C)N(C)C)(c1ccccc1)c1ccccc1 (stereo not given) | inactive
CCCC[n+]1ccccc1C | inactive
CCCn1cc[n+](C)c1 | inactive
COCC(=O)N(c1c(C)cccc1C)C(C)C(=O)OC (stereo not given) | inactive
CCCCCCCCCCCCCCCCn1cc[n+](C)c1 | inactive and 55.4 µM (active) and 55.1 µM (active)
COP(=O)(OC)OC=C(Cl)Cl | inactive
Nc1ccc(-c2ccc(N)cc2)cc1 | inactive
N#CS | inactive
O=C(O)COc1ccc(Cl)cc1Cl | inactive
Oc1ccccc1-c1ccccc1 | inactive
CCCC[N+]1(C)CCCCC1 | inactive

SMILES | Potency
COc1ccc(N)cc1 | inactive
Nc1ccc(-c2ccc(N)c(Cl)c2)cc1Cl | inactive and 43.6 µM (active)
O=C(O)c1nc(Cl)ccc1Cl | inactive
CCCCCCCCCCCCn1cc[n+](C)c1 | 44 µM (active) and inactive
CCCCn1cc[n+](C)c1 | inactive
CCCCCCCCCCCCCC[P+](CCCCCC)(CCCCCC)CCCCCC | 19.6 µM (active) and 22.1 µM (active) and inactive
CCNc1nc(Cl)nc(NCC)n1 | inactive
CCCCCCCCCCCCOS(=O)(=O)O | inactive
Cc1cc(Cl)ccc1OCC(=O)O | inactive
CCC[N+]1(C)CCCC1 | inactive
O=C(O)CCl | inactive
CC[N+](CC)(CC)CC | inactive
C[C@]12CCC(=O)C=C1CC[C@@H]1[C@@H]2CC[C@]2(C)C(=O)CC[C@@H]12 | inactive
O=C(O)c1ccccc1O | inactive
CCCC[n+]1ccccc1 | inactive
O=C(O)C(Cl)Cl | inactive
COP(=O)(OC)C(O)C(Cl)(Cl)Cl (stereo not given) | inactive
O=[N+]([O-])O | inactive
OCCOc1ccccc1 | inactive
CCCC[n+]1cccc(C)c1 | inactive
